In PubChem BioAssay (EPA / NIEHS) one finds outcome and AC50 data, which are given here for three compounds.

Holding throughout (conditions): mRNA level, 48 h; actives raise or lower the signal
Read-out in assay [1]: Bcl-2 (BID) gene, BID (gene 637)
The experiment in a line: LTEA_HepaRG_BID: Life Technologies and Expression Analysis (LTEA) Assay for Bcl-2 (BID) gene using HepaRG (AID 2283476). In short, it runs like this:
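Gene expression by qRT-PCR in HepaRG cells after 48 h exposure, duplicate wells, eight half-log concentrations topping at 100 uM in 0.5% DMSO. Normalized to ACTB, GAPDH, POLR2A; bidirectional fitting relative to DMSO.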

Read-out in a further assay: Caspase-3 (Homo sapiens) (UniProt P42574)
The experiment in a line: LTEA_HepaRG_CASP3: Life Technologies and Expression Analysis (LTEA) Assay for cysteine-aspartic acid protease (CASP3) using HepaRG (AID 2283477). In outline: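 In HepaRG liver cells dosed for 48 h at up to 100 uM (eight-point, duplicate), CASP3 expression changes are scored by qRT-PCR. Activity is fitted in both directions with 0.5% DMSO as baseline.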

Read-out in assay [2]: Cytochrome P450 (CYP24A1), CYP24A1 (gene 1591)
The experiment in a line: LTEA_HepaRG_CYP24A1: Life Technologies and Expression Analysis (LTEA) Assay for Cytochrome P450 (CYP24A1) using HepaRG (AID 2283478). In short, it runs like this:
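Human liver HepaRG cultures receive each chemical for 48 h across an eight-point half-log series topping at 100 uM in 0.5% DMSO. Induction or suppression of CYP24A1 mRNA is scored relative to vehicle after housekeeping-gene normalization.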

Read-out in assay [3]: Cytochrome P450 (CYP1A2), CYP1A2 (gene 1544)
The assay can be described thus: LTEA_HepaRG_CYP1A2: Life Technologies and Expression Analysis (LTEA) Assay for Cytochrome P450 (CYP1A2) using HepaRG (AID 2283479). In short, it runs like this: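 Assesses CYP1A2 mRNA in human HepaRG liver cells after 48 h chemical exposure at up to 100 uM. Values come from qRT-PCR with bidirectional curve fitting relative to DMSO.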

Read-out in assay [4]: cysteine-aspartic acid protease (CASP8), CASP8 (gene 841)
The assay can be described thus: LTEA_HepaRG_CASP8: Life Technologies and Expression Analysis (LTEA) Assay for cysteine-aspartic acid protease (CASP8) using HepaRG (AID 2283480). In short, it runs like this: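 Differentiated HepaRG cells in serum-free induction medium, 48 h exposure, eight-point half-log series from 100 uM in 0.5% DMSO, duplicates. CASP8 mRNA by qRT-PCR, normalized to ACTB, GAPDH, POLR2A; bidirectional fit versus DMSO.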

Read-out in assay [5]: Cytochrome P450 (CYP2B6), CYP2B6 (gene 1555)
The experiment in a line: LTEA_HepaRG_CYP2B6: Life Technologies and Expression Analysis (LTEA) Assay for Cytochrome P450 (CYP2B6) using HepaRG (AID 2283481). In outline:
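Using 48 h treatment of HepaRG cells in serum-free induction medium, concentrations spanned half-log steps from 100 uM in 0.5% DMSO vehicle. CYP2B6 mRNA induction or loss is scored by qRT-PCR against DMSO.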

Read-out in assay [6]: Cytochrome P450 2C19 (Homo sapiens) (UniProt P33261)
The assay can be described thus: LTEA_HepaRG_CYP2C19: Life Technologies and Expression Analysis (LTEA) Assay for CYP2C19 using HepaRG (AID 2283482). In outline: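 Human HepaRG liver cells received test chemicals for 48 h (highest 100 uM, half-log dilutions in 0.5% DMSO). CYP2C19 mRNA induction or loss is read by multiplexed qRT-PCR and fitted in both directions versus vehicle.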

Read-out in the next assay: CYP2C8 (gene 1558)
The experiment in a line: LTEA_HepaRG_CYP2C8: Life Technologies and Expression Analysis (LTEA) Assay for CYP2C8 using HepaRG (AID 2283483). In short, it runs like this: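 Differentiated HepaRG cells in serum-free induction medium exposed 48 h in duplicate to 8 half-log concentrations from 100 uM in 0.5% DMSO. CYP2C8 mRNA by qRT-PCR normalized to ACTB, GAPDH, POLR2A; bidirectional fit versus DMSO.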

Read-out in the next assay: CYP2C9 (gene 1559)
The experiment in a line: LTEA_HepaRG_CYP2C9: Life Technologies and Expression Analysis (LTEA) Assay for CYP2C9 using HepaRG (AID 2283484). In short, it runs like this:
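Differentiated human HepaRG cells in serum-free induction medium were exposed 48 h to chemicals in 8-point half-log series from 100 uM (0.5% DMSO), in duplicate. CYP2C9 mRNA was measured by qRT-PCR, normalized to ACTB/GAPDH/POLR2A, with bidirectional fitting versus DMSO.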

Read-out in a further assay: CYP2E1 (gene 1571)
The experiment in a line: LTEA_HepaRG_CYP2E1: Life Technologies and Expression Analysis (LTEA) Assay for CYP2E1 using HepaRG (AID 2283485). In short, it runs like this: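 HepaRG cells, plated 48 h, then exposed 48 h in serum-free induction medium to eight half-log concentrations from 100 uM in 0.5% DMSO, duplicate. CYP2E1 mRNA by qRT-PCR, normalized to ACTB/GAPDH/POLR2A; bidirectional fit versus DMSO.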

Read-out in the next assay: CYP4A11 (gene 1579)
The experiment in a line: LTEA_HepaRG_CYP4A11: Life Technologies and Expression Analysis (LTEA) Assay for CYP4A11 using HepaRG (AID 2283486). In outline: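 Readout is CYP4A11 mRNA induction or suppression (qRT-PCR, ACTB/GAPDH/POLR2A normalization) in human HepaRG cells after 48 h chemical treatment, concentrations to 100 uM in 0.5% DMSO, fitted bidirectionally against vehicle.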

Read-out in assay [7]: Cytochrome P450 3A4 (Homo sapiens) (UniProt P08684)
The assay can be described thus: LTEA_HepaRG_CYP3A4: Life Technologies and Expression Analysis (LTEA) Assay for CYP3A4 using HepaRG (AID 2283487). In outline:
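Differentiated HepaRG cells in serum-free induction medium exposed in duplicate for 48 h to 8 half-log concentrations up to 100 uM in 0.5% DMSO. CYP3A4 mRNA measured by qRT-PCR normalized to ACTB, GAPDH and POLR2A; bidirectional fit versus DMSO.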

Read-out in assay [8]: DNA damage-inducible transcript 3 (DDIT3), DDIT3 (gene 1649)
The experiment in a line: LTEA_HepaRG_DDIT3: Life Technologies and Expression Analysis (LTEA) Assay for DNA damage-inducible transcript 3 (DDIT3) using HepaRG (AID 2283488). In outline: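 HepaRG cells, 48 h after plating, exposed 48 h in serum-free induction medium to 8 half-log concentrations up to 100 uM in 0.5% DMSO, in duplicate. DDIT3 mRNA measured by TaqMan qRT-PCR, normalized to ACTB, GAPDH and POLR2A. Fitted bidirectionally against DMSO.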

Read-out in assay [9]: Pro-epidermal growth factor (Homo sapiens) (UniProt P01133)
The experiment in a line: LTEA_HepaRG_EGF: Life Technologies and Expression Analysis (LTEA) Assay for Epidermal growth factor (EGF) using HepaRG (AID 2283489). In short, it runs like this: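 EGF expression changes in human HepaRG cells are scored by bidirectional fitting relative to 0.5% DMSO controls. Chemicals are tested at eight half-log concentrations up to 100 uM for 48 h in serum-free induction medium.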

Read-out in assay [10]: Early growth response protein 1 (EGR1) transcription factor, EGR1 (gene 1958)
The assay can be described thus: LTEA_HepaRG_EGR1: Life Technologies and Expression Analysis (LTEA) Assay for Early growth response protein 1 (EGR1) transcription factor using HepaRG (AID 2283490). In outline: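 Differentiated HepaRG cells in serum-free induction medium exposed 48 hours, duplicate, to 8 half-log concentrations up to 100 uM in 0.5% DMSO. EGR1 mRNA measured by TaqMan qRT-PCR, normalized to ACTB, GAPDH, POLR2A; bidirectional fit versus DMSO.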

Read-out in assay [11]: Cytochrome P450 3A7 (Homo sapiens) (UniProt P24462)
The assay can be described thus: LTEA_HepaRG_CYP3A7: Life Technologies and Expression Analysis (LTEA) Assay for CYP3A7 using HepaRG (AID 2283492). In outline: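 Cells were thawed, plated, cultured 48 h, then treated for a further 48 h with chemicals (eight-point half-log series from 100 uM, 0.5% DMSO). RNA was isolated and CYP3A7 expression quantified by qRT-PCR normalised to ACTB, GAPDH and POLR2A.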

Read-out in the next assay: CYP3A5 (gene 1577)
The assay can be described thus: LTEA_HepaRG_CYP3A5: Life Technologies and Expression Analysis (LTEA) Assay for CYP3A5 using HepaRG (AID 2283493). In short, it runs like this: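 HepaRG cells, plated 48 h then in serum-free induction medium, dosed in duplicate for 48 h with eight half-log concentrations up to 100 uM in 0.5% DMSO. Gene mRNA by Fluidigm TaqMan qRT-PCR, normalized to ACTB, GAPDH, POLR2A.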

Read-out in assay [12]: Fatty Acid-Binding Protein 1 (FABP1), FABP1 (gene 2168)
The assay can be described thus: LTEA_HepaRG_FABP1: Life Technologies and Expression Analysis (LTEA) Assay for Fatty Acid-Binding Protein 1 (FABP1) using HepaRG (AID 2283494). In outline:
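Differentiated human HepaRG cells exposed 48 h in serum-free induction medium to eight half-log concentrations up to 100 uM (0.5% DMSO), duplicate. FABP1 mRNA by qRT-PCR, normalised to ACTB, GAPDH, POLR2A; bidirectional fitting against DMSO.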

Read-out in assay [13]: Cytochrome P450 4A22 (Homo sapiens) (UniProt Q5TCH4)
The assay can be described thus: LTEA_HepaRG_CYP4A22: Life Technologies and Expression Analysis (LTEA) Assay for Cytochrome P450 4A22 (CYP4A22) using HepaRG (AID 2283495). In short, it runs like this: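 Cryopreserved HepaRG cells, plated and cultured 48 h, then switched to serum-free induction medium and treated 48 h (duplicates, up to 100 uM, half-log steps, 0.5% DMSO). Expression change of CYP4A22 was fitted bidirectionally against vehicle.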

Read-out in assay [14]: Ezrin (EZR), EZR (gene 7430)
The assay can be described thus: LTEA_HepaRG_EZR: Life Technologies and Expression Analysis (LTEA) Assay for Ezrin (EZR) using HepaRG (AID 2283491). In short, it runs like this:
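Differentiated human HepaRG cells, 48 h after plating, were exposed in serum-free induction medium for 48 hours to eight half-log concentrations up to 100 uM in 0.5% DMSO. EZR mRNA was measured by TaqMan qRT-PCR, normalized to ACTB, GAPDH and POLR2A, and fitted bidirectionally against DMSO.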

Activity calls are given as the source filed them. The calls were made as follows: active = hit-call score of the fitted dose curve at least 0.9, where 1 is the maximum; inactive = score below 0.9.

Chain of Caspase-3 (Homo sapiens) (P42574 whole entry, looked up): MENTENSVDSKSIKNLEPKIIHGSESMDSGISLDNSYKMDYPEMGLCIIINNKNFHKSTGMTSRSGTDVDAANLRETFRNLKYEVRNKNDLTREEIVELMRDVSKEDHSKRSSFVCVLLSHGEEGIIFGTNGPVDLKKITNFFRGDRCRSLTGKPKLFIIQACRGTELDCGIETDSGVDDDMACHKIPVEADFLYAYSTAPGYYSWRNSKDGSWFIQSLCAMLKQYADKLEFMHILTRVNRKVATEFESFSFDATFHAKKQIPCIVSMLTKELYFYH
Chain of Cytochrome P450 3A4 (Homo sapiens) (P08684 whole entry, looked up): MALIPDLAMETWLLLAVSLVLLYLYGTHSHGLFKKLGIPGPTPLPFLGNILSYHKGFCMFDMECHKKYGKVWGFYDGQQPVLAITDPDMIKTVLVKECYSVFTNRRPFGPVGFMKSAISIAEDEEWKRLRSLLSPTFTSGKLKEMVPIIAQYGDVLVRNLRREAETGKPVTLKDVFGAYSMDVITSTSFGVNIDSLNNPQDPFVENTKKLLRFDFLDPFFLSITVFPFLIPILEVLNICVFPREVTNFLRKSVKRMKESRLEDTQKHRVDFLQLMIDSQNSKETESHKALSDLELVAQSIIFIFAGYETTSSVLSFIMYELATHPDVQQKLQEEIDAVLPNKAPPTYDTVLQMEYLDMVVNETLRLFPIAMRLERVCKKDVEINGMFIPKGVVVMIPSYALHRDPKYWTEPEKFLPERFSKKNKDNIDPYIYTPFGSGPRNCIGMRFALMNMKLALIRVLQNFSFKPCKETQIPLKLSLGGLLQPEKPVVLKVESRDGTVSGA
Chain of Cytochrome P450 3A7 (Homo sapiens) (P24462 whole entry, looked up): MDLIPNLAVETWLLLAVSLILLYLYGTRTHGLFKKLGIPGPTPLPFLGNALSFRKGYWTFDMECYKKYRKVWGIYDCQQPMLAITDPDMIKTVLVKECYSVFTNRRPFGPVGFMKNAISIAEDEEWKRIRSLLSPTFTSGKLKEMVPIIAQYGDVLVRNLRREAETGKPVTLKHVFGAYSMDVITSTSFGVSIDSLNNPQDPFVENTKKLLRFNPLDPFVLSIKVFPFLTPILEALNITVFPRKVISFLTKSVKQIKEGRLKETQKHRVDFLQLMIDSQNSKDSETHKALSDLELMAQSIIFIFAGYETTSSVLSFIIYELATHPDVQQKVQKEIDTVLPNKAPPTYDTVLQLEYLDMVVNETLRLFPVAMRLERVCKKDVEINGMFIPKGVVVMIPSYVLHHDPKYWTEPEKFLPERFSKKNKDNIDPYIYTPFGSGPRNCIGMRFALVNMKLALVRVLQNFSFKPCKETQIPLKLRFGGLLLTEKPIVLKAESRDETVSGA
Chain of Cytochrome P450 2C19 (Homo sapiens) (P33261 whole entry, looked up): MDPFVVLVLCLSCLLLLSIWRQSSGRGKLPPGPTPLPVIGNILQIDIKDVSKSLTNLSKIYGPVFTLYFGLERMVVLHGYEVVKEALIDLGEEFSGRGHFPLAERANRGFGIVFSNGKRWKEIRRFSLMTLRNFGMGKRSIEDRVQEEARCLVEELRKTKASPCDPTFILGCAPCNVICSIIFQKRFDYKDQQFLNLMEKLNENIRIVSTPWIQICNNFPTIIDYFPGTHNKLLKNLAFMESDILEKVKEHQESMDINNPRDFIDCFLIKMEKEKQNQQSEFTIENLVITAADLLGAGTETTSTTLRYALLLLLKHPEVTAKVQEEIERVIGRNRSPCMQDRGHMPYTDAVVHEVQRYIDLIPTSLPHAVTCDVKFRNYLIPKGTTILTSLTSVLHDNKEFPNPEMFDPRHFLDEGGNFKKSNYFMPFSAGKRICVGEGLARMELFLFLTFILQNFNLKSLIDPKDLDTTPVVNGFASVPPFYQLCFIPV

For the compound `FC(F)C(F)(F)OCC(Cn1cncn1)c1ccc(Cl)cc1Cl` (configuration not stated), the result in [1], in assay [2], in [4] and in assay [9] was inactive. Moreover, the half-maximal activity concentration (AC50) is 82 µM (active) with Caspase-3 (Homo sapiens); 28.6 µM (active) in [3]; 31.7 µM (active) in assay [5]; 34.8 µM (active) in [6]; 24.6 µM (active) with CYP2C8 (gene 1558); 38.1 µM (active) with CYP2C9 (gene 1559). For the same compound, the AC50 in the assay with CYP2E1 (gene 1571) was 16.1 µM (active); with CYP4A11 (gene 1579) it was 28.8 µM (active); in assay [7] it was 35.2 µM (active); in assay [8] it was 28.7 µM (active); in assay [10] it was 11.1 µM (active); in assay [11], 49.8 µM (active). Also, the half-maximal activity concentration (AC50) with CYP3A5 (gene 1577) was 83 µM (active); in assay [12], 34.8 µM (active); in assay [13], 16.6 µM (active).
With `CCCCN(CC)c1c([N+](=O)[O-])cc(C(F)(F)F)cc1[N+](=O)[O-]`, the result (in assay [1]; in the assay with Caspase-3 (Homo sapiens); in assay [2]; in assay [4]; with CYP2C8 (gene 1558); in the assay with CYP2C9 (gene 1559)) was inactive. The compound was called inactive (in the assay with CYP2E1 (gene 1571); with CYP4A11 (gene 1579); in [8]; in assay [9]; in assay [10]; in assay [14]). For the same compound, the compound was called inactive (in [11]; with CYP3A5 (gene 1577); in [13]). Also, the AC50 was 35.8 µM (active) in assay [3], 32 µM (active) in assay [5], 50 µM (active) in [6] and 23.2 µM (active) in [7].
For `CCCCSP(=O)(SCCCC)SCCCC`, the compound was called inactive (in assay [1]; with Caspase-3 (Homo sapiens); in [2]; in assay [4]; with CYP2C8 (gene 1558); in the assay with CYP2C9 (gene 1559)). Also, the result (in assay [9]; in assay [10]; in [14]; in assay [11]; in the assay with CYP3A5 (gene 1577)) was inactive. The AC50 in assay [3] was 13 µM (active); in assay [5] it was 12.5 µM (active); in assay [6] it was 12.8 µM (active); with CYP2E1 (gene 1571), 63.4 µM (active); with CYP4A11 (gene 1579) it was 76.2 µM (active); in assay [7] it was 26.1 µM (active). Also, the AC50 in assay [8] was 76 µM (active); in assay [13] it was 68.1 µM (active).

Broadly, the AC50 is the concentration giving half of the maximal activity seen.
